From paper PMC7862700, “An all-to-all approach to the identification of sequence-specific readers for epigenetic DNA modifications on cytosine”

Experiments:
Test in all cases: DAPPL (digital affinity profiling via proximity ligation, sequencing); 10 mM Tris-HCl pH 7.5, 50 mM NaCl, 1 mM DTT, 4% glycerol, room temperature, 30 min; GST-TFs on glutathione beads, 16-mer random dsDNA library, 0.1% formaldehyde crosslink after washing; high values mean tight binding
[1] = target: T1, FLI1 (Homo sapiens, UniProt Q01543 1-452); details: protein: recombinant; tags: N-terminal GST; dsDNA, one strand shown
T1 sequence: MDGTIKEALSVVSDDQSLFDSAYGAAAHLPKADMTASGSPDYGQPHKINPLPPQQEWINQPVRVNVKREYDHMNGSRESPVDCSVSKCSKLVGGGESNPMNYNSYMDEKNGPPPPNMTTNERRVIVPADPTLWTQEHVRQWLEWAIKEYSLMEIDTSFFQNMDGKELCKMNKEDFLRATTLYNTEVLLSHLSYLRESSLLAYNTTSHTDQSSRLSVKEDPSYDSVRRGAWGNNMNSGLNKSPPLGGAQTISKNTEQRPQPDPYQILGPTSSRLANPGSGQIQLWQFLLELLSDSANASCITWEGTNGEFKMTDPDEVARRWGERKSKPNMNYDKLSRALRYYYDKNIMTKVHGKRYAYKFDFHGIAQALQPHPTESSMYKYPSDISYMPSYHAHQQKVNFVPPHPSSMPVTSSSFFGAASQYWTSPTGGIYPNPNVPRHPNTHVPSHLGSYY
How it was run: (§1)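 GST fusions of human transcription factors were expressed in yeast and captured with glutathione beads. Once given DNA barcodes and pooled alongside a tag-only sample, they were incubated for 30 min at room temperature with 200 nmole of a random double-stranded 16-mer DNA library in Tris/NaCl/DTT/glycerol buffer, then washed, crosslinked (0.1% formaldehyde), proximity-ligated, PCR-amplified and sequenced on an Illumina NextSeq500. The binding signal of each hexamer is its read frequency for a factor divided by its frequency for the tag-only sample.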

[2] = target: T2, ELK1 (Homo sapiens, UniProt P19419 1-428); details: protein: recombinant; tags: N-terminal GST; dsDNA, one strand shown
T2 sequence: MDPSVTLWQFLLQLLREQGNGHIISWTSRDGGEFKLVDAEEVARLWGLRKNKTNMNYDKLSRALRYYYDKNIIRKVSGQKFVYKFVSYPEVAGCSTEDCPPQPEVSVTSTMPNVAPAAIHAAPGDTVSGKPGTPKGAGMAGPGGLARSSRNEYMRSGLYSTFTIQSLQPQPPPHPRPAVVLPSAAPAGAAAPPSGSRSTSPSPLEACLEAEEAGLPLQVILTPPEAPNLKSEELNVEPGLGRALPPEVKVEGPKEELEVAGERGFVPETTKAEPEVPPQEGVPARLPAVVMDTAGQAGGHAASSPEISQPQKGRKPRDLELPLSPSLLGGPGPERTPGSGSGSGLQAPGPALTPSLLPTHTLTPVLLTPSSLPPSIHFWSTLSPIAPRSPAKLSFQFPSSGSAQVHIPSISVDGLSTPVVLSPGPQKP
How it was run: as §1

[3] = target: T3, GABPA (Homo sapiens, UniProt Q06546 1-454); details: protein: recombinant; tags: N-terminal GST; dsDNA, one strand shown
T3 sequence: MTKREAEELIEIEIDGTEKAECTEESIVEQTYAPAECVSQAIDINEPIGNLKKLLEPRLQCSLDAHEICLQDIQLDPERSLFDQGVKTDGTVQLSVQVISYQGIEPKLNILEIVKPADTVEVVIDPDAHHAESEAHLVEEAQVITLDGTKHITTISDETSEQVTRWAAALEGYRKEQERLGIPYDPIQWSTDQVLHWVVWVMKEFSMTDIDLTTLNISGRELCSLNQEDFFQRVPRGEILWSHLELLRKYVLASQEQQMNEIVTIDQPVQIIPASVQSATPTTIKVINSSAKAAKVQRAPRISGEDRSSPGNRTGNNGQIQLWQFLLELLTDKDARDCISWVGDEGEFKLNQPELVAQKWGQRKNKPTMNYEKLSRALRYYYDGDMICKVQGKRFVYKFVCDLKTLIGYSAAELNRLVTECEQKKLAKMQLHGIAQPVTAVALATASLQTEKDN
How it was run: as §1

[4] = target: T4, ERG (Homo sapiens, UniProt P11308 1-479); details: protein: recombinant; tags: N-terminal GST; dsDNA, one strand shown
T4 sequence: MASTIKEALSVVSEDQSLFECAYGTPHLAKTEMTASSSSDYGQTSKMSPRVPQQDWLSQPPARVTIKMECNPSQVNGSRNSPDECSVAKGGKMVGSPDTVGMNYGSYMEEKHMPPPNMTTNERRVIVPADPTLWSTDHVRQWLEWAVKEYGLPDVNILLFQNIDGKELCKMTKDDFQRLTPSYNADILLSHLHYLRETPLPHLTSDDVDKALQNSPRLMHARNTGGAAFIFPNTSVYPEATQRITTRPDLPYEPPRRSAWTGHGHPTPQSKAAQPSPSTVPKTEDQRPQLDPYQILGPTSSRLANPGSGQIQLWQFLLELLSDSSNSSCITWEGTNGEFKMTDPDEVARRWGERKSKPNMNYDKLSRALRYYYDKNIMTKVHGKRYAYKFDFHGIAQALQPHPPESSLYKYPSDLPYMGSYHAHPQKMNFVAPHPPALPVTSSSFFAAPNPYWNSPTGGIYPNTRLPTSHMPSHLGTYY
How it was run: as §1

[5] = target: ELF1 (Homo sapiens, UniProt P32519 1-619); details: protein: recombinant; tags: N-terminal GST; dsDNA, one strand shown
Sequence of ELF1 (P32519 whole entry): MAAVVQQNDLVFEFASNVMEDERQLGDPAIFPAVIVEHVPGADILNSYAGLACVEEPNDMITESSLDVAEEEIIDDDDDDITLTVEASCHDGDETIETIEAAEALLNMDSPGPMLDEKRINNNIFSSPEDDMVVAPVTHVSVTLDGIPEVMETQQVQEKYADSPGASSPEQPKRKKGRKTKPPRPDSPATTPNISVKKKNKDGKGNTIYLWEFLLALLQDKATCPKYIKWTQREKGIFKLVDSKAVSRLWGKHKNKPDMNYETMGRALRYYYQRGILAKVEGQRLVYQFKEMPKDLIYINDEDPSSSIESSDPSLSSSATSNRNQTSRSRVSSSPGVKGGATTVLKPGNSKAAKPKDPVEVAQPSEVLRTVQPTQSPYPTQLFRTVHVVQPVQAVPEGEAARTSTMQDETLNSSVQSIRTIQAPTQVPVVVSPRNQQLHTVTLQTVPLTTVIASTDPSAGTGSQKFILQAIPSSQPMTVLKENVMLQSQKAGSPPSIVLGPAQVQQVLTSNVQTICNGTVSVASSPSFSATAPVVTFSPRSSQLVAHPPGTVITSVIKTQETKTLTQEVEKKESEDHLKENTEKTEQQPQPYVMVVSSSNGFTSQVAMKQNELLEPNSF
How it was run: as §1

[6] = target: T5, EHF (Homo sapiens, UniProt Q9NZC4 1-300); details: protein: recombinant; tags: N-terminal GST; dsDNA, one strand shown
T5 sequence: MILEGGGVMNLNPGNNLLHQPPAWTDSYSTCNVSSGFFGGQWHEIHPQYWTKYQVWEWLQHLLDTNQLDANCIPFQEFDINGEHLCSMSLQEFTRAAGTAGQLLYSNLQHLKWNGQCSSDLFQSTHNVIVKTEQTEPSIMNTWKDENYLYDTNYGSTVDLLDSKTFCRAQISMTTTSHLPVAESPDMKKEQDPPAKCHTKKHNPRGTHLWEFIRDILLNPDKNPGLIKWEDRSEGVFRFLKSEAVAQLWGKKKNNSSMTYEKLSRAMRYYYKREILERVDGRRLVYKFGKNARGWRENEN
How it was run: as §1

[7] = target: SPI1 (Homo sapiens, UniProt P17947 1-270); details: protein: recombinant; tags: N-terminal GST; dsDNA, one strand shown
How it was run: as §1

[8] = target: SPIB (Homo sapiens, UniProt Q01892 1-262); details: protein: recombinant; tags: N-terminal GST; dsDNA, one strand shown
Sequence of SPIB (Q01892 whole entry): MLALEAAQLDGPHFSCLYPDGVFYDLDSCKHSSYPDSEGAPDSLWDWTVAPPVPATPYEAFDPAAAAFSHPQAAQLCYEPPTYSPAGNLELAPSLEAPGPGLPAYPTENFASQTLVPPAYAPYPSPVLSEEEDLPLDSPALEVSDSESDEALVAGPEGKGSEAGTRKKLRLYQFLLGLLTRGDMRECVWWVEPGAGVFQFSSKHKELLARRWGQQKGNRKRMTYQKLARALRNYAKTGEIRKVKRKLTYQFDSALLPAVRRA
How it was run: as §1

[9] = target: T6, ELK3 (Homo sapiens, UniProt P41970 1-407); details: protein: recombinant; tags: N-terminal GST; dsDNA, one strand shown
T6 sequence: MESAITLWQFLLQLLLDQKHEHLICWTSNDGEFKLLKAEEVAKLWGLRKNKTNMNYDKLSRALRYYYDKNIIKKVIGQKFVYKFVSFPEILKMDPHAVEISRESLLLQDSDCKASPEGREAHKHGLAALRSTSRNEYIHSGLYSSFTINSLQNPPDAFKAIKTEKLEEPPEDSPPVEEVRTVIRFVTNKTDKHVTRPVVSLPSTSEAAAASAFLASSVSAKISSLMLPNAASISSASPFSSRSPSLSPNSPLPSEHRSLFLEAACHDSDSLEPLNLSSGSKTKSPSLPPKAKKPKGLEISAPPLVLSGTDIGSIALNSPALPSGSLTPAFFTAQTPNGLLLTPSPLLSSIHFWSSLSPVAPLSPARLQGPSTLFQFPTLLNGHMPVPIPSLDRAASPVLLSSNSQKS
How it was run: as §1

[10] = target: T7, FEV (Homo sapiens, UniProt Q99581 1-238); details: protein: recombinant; tags: N-terminal GST; dsDNA, one strand shown
T7 sequence: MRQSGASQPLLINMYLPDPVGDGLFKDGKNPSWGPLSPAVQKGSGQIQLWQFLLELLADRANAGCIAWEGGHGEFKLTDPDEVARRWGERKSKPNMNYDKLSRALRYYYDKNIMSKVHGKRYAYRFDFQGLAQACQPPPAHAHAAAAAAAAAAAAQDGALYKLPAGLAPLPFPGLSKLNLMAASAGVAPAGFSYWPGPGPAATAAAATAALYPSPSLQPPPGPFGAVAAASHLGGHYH
How it was run: as §1

[11] = target: ETV5 (Homo sapiens, UniProt P41161 1-510); details: protein: recombinant; tags: N-terminal GST; dsDNA, one strand shown
Sequence of ETV5 (P41161 whole entry): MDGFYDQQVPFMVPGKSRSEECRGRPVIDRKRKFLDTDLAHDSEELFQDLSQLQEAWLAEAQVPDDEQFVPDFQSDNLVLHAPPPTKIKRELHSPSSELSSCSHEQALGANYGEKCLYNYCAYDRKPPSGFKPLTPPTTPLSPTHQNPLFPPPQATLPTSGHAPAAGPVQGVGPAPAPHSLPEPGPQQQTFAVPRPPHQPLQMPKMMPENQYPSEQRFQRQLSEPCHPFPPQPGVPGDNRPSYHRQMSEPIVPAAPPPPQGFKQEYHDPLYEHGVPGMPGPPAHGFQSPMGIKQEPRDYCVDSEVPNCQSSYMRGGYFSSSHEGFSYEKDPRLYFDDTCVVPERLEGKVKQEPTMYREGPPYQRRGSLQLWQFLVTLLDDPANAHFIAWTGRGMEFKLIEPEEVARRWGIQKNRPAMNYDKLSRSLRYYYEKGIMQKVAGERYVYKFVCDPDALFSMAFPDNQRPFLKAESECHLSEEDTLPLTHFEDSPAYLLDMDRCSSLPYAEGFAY
How it was run: as §1

[12] = target: HSF1 (Homo sapiens, UniProt Q00613 1-529); details: protein: recombinant; tags: N-terminal GST; chain copies: 3; dsDNA, one strand shown
Sequence of HSF1 (Q00613 whole entry): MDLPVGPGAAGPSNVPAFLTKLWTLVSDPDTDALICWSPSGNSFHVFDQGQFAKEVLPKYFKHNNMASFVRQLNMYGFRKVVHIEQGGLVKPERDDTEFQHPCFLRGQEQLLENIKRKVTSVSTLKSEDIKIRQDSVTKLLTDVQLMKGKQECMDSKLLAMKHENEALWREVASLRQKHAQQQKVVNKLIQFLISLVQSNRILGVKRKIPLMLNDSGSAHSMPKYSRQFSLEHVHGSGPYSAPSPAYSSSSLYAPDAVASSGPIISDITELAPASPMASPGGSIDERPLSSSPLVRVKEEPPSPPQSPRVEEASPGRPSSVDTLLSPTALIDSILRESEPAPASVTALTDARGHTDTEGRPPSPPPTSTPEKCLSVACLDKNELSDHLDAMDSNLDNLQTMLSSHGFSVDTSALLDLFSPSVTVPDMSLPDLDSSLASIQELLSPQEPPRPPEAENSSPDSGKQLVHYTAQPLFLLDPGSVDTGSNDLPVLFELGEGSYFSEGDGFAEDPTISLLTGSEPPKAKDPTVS
How it was run: as §1

[13] = target: T8, SPIC (Homo sapiens, UniProt Q8N5J4 1-248); details: protein: recombinant; tags: N-terminal GST; dsDNA, one strand shown
T8 sequence: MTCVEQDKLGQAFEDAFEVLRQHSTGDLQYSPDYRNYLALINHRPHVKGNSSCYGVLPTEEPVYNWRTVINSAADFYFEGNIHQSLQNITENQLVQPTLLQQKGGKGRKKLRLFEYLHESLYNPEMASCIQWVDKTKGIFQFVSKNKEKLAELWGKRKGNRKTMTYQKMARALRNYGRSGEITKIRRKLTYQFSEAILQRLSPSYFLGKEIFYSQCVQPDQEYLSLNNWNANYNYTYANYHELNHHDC
How it was run: as §1

[14] = target: ELF4 (Homo sapiens, UniProt Q99607 1-663); details: protein: recombinant; tags: N-terminal GST; dsDNA, one strand shown
Sequence of ELF4 (Q99607 whole entry): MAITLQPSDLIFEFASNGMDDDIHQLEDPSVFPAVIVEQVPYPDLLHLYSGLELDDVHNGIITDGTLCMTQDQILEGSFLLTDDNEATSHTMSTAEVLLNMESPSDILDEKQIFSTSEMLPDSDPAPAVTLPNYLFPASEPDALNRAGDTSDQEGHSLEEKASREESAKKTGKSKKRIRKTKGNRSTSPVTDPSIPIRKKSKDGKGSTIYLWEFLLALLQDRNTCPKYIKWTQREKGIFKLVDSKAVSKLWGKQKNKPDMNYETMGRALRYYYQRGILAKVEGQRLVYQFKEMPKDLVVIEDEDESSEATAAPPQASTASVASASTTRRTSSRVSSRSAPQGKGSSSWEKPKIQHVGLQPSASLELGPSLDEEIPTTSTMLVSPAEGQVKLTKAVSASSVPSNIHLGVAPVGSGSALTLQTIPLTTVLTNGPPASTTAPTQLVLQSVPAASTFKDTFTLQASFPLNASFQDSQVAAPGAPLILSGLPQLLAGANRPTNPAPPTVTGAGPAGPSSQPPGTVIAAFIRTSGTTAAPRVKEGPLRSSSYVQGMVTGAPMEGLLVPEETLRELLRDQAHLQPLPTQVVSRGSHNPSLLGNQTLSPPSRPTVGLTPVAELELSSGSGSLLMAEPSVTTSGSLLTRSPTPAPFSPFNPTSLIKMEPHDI
How it was run: as §1

[15] = target: T9, ELK4 (Homo sapiens, UniProt P28324-2 1-405); details: protein: recombinant; tags: N-terminal GST; dsDNA, one strand shown
T9 sequence: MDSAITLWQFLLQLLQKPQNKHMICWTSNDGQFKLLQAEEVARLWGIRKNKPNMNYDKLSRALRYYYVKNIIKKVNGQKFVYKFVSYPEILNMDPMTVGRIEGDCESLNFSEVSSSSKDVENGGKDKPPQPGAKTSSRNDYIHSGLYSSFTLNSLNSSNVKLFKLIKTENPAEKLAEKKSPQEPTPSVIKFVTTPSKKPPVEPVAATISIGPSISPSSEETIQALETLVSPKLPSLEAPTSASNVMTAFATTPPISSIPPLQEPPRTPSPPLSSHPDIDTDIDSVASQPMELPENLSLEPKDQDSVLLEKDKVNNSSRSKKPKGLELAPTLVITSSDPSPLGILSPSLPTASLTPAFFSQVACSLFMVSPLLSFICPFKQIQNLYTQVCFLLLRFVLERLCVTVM
How it was run: as §1

[16] = target: T10, ETV2 (Homo sapiens, UniProt O00321 1-342); details: protein: recombinant; tags: N-terminal GST; dsDNA, one strand shown
T10 sequence: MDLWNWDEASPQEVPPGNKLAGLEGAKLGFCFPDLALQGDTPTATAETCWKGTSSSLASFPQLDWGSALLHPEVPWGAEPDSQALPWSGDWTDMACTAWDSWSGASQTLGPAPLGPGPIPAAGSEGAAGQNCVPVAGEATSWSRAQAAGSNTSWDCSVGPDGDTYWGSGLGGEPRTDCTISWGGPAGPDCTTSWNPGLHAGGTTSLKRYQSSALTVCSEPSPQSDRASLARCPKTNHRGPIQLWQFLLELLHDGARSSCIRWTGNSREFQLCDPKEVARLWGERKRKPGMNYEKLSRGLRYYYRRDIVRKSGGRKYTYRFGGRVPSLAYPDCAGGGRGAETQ
How it was run: as §1

[17] = target: T11, ELF3 (Homo sapiens, UniProt P78545 1-371); details: protein: recombinant; tags: N-terminal GST; dsDNA, one strand shown
T11 sequence: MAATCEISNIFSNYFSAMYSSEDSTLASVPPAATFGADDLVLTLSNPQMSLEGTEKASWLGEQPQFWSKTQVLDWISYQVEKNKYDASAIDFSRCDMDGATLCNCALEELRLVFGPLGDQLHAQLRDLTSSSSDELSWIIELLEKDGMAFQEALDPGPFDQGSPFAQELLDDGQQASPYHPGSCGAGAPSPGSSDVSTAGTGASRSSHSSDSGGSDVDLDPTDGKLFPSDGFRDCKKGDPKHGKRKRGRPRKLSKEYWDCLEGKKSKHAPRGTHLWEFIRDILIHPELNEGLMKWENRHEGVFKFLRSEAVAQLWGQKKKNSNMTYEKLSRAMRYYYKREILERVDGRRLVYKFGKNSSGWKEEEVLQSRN
How it was run: as §1

[18] = target: CRX (Homo sapiens, UniProt O43186 1-299); details: protein: recombinant; tags: N-terminal GST; dsDNA, one strand shown
Sequence of CRX (O43186 whole entry): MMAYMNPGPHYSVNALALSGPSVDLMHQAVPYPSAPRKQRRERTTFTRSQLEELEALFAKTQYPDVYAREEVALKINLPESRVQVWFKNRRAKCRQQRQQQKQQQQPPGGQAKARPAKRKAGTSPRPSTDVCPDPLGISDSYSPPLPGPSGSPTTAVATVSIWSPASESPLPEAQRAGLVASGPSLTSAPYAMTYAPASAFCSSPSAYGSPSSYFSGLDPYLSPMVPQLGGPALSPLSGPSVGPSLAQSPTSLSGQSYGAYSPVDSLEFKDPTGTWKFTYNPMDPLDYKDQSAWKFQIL
How it was run: as §1

[19] = target: ETV1 (Homo sapiens, UniProt P50549 1-477); details: protein: recombinant; tags: N-terminal GST; dsDNA, one strand shown
Sequence of ETV1 (P50549 whole entry): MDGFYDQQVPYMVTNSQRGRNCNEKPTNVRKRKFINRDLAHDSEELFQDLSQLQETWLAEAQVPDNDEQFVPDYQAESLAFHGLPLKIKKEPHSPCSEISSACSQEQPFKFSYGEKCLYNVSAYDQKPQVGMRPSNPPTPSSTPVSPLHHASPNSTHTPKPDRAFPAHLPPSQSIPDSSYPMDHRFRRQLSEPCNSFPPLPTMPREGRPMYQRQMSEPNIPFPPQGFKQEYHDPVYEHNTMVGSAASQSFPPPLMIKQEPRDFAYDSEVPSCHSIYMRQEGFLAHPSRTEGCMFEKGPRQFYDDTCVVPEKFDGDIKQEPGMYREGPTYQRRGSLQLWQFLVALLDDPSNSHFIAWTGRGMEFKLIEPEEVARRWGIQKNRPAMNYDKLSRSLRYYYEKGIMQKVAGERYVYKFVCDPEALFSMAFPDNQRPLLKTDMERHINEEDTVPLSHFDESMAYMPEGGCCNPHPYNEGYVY
How it was run: as §1

ATACCT
binding signal [1]: 1.13 fold enrichment (6-mer frequency, TF over GST control) | binding signal [2]: 1.18 fold enrichment (6-mer frequency, TF over GST control) | binding signal [3]: 1.07 fold enrichment (6-mer frequency, TF over GST control) | binding signal [4]: 1.05 fold enrichment (6-mer frequency, TF over GST control) | binding signal [5]: 1.13 fold enrichment (6-mer frequency, TF over GST control) | binding signal [6]: 1.08 fold enrichment (6-mer frequency, TF over GST control) | binding signal [7]: 1.04 fold enrichment (6-mer frequency, TF over GST control) | binding signal [8]: 1.1 fold enrichment (6-mer frequency, TF over GST control) | binding signal [9]: 1.08 fold enrichment (6-mer frequency, TF over GST control) | binding signal [10]: 1.04 fold enrichment (6-mer frequency, TF over GST control) | binding signal [11]: 1.01 fold enrichment (6-mer frequency, TF over GST control) | binding signal [12]: 1.01 fold enrichment (6-mer frequency, TF over GST control) | binding signal [13]: 1.11 fold enrichment (6-mer frequency, TF over GST control) | binding signal [14]: 1.1 fold enrichment (6-mer frequency, TF over GST control) | binding signal [15]: 1.1 fold enrichment (6-mer frequency, TF over GST control) | binding signal [16]: 1.09 fold enrichment (6-mer frequency, TF over GST control) | binding signal [17]: 1.08 fold enrichment (6-mer frequency, TF over GST control) | binding signal [18]: 1.12 fold enrichment (6-mer frequency, TF over GST control) | binding signal [19]: 1.15 fold enrichment (6-mer frequency, TF over GST control)
